For 39 compounds, growth results are on record in PubChem BioAssay (NCI).

About 83,000 compounds went through this panel and 20% of them were active in at least one assay; those are over-represented in the sample as a whole.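 Activity criterion: percent growth below 10, measured after cells in 96-well plates were exposed to a single compound concentration for 48 hours.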 Calls of active or inactive are those of the source.

The test has as its system HL-60(TB) leukemia. Put plainly: NCI-60 one-dose screen, 48 h (100 = growth as untreated, 0 = no growth, -100 = all killed). As to conditions: 10 µM unless noted.
`C=C(C)[C@@H]1C[C@@H]2Cc3cc(Cl)ccc3N1O2`: the growth is -8.6% (active).
As for `CC1CC(C(C)(C)C)C(=O)C(C(C)(C)C)C1` (centres undefined), the growth is 107% (inactive).
Regarding `O=C(Nc1ccc(N2CCNCC2)cc1)c1[nH]ncc1Nc1ncnc2sc3c(c12)CCC3`, the growth is -49.6% (active).
With `CN1CCN(CCCOc2ccc3nc(Nc4ccc(F)c(F)c4)ccc3c2)CC1` the figure was 46.8% (inactive); with `C/C1=C\CC[C@@]2(C)O[C@H]2[C@H]2OC(=O)C(CN3CCN(CC4C(=O)O[C@H]5[C@H]4CC/C(C)=C/CC[C@@]4(C)O[C@@H]54)CC3)[C@@H]2CC1` (some centres undefined), 98.7% (inactive); with `O=C1/C=C/[C@@H](O)[C@@H]2C[C@@H](O)C[C@H]2/C=C/CCC[C@H](CCc2ccc(NC(=S)Nc3ccc4c(c3)C(=O)OC43c4ccc(O)cc4Oc4cc(O)ccc43)cc2)O1`, 4.65% (active).
With `Cc1ccc(N(CSc2ccc(Cl)cc2)CSc2ccc(Cl)cc2)cc1` the figure was -46.7% (active); with `O=C1CCC2=C3C4CCCCC4C(=O)C4CCCC(OC2C1)C34` (centres undefined), -17.1% (active); with `O=C(Cn1cc(COc2ncnc3c2cnn3-c2ccccc2)nn1)Nc1cccc2ccccc12`, 101% (inactive).
With `O=C1CCC(c2c(O)cc(O)c3c(=O)c(O)c(-c4ccc(O)c(O)c4)oc23)N1` (centres undefined) the figure was 87% (inactive); with `O=C(Nc1ccc(Nc2ncccn2)cc1)NC1C=c2ccccc2=CC1` (centres undefined), 74.1% (inactive); with `CSc1nc2ncncc2[nH]1`, 91.2% (inactive).
Regarding `Cc1ccc(S(=O)(=O)OC[C@@]2(C)CC[C@]3(C)CC[C@]4(C)C(=C3C2)C=C[C@@H]2[C@@]3(C)CCCNC(C)(C)[C@@H]3CC[C@]24C)cc1`, the growth was -58.4% (active).
Consider `Nc1nccc(Nc2ccccc2)n1`, for which the growth was 105% (inactive).
For `O=C1CSc2ccccc2N1`, the growth is 121% (inactive).
On to `O=c1nc(Nc2cccc(Cl)c2)oc2cc(Cl)oc(=O)c12`, for which the growth was 26.4% (inactive).
Consider `Clc1ccc2nc(-c3ccc(-c4ccc(/C=N/NC5=NCCN5)cc4)s3)cn2c1`, for which the growth was 98.1% (inactive).
For the compound `CCCNc1nc2ccccc2c2c(=O)c3cccc(Cl)c3sc12`, the growth is 108% (inactive).
With `COc1ccc(-c2csc(NC(=O)CSc3nc(C)cc(=O)[nH]3)n2)cc1` the figure was 106% (inactive).
With `COc1cc(C2CC(c3ccc(C)cc3)=NN2C=O)ccc1OCCN(C)C` (centres undefined) the figure was 95.3% (inactive); with `O=C1SCN(Cc2ccccc2)CN1Cc1ccccc1`, 70.7% (inactive); with `Cn1c(=O)c2[nH]c(SC/C(=N/O)c3ccc(Br)cc3)nc2n(C)c1=O`, 99.5% (inactive).
On to `Cc1cc(C)c2c(Nc3ncnc4c3sc3nc(C)cc(C)c34)n[nH]c2n1`, for which the growth is 99% (inactive).
On to `C=CCn1c(SCC(=O)Nc2ccc(C(=O)/C=C/c3ccc(Cl)cc3)cc2)nnc1-c1cc(-c2ccccc2)nc2ccccc12`, for which the growth is 99.8% (inactive).
`Cc1cc2nc3c4ccc(Br)cc4n(CCN(C)C)c3nc2cc1C`: the growth was 3.73% (active).
`COc1ccc(C2NC(=O)C(C#N)c3c2sc2c(F)cccc32)c(OC)c1` (centres undefined): the growth was 56.9% (inactive).
Then `Cc1c(NC(=O)c2sc3nc4c(cc3c2N)CN(Cc2ccccc2)CC4)cccc1C(F)(F)F`, with 3.22% (active); and `COc1ccc(Cn2cc3c(c2-c2ccc(O)cc2)CCc2cnoc2-3)cc1`, with 4.87% (active); and `N#Cc1c(-c2cccc(Cl)c2)cc(-c2cccc(Cl)c2)[nH]c1=O`, with -11.9% (active).
In the case of `NC(=O)N/N=C\c1ccc([N+](=O)[O-])o1`, the growth is 120% (inactive).
Take `O=[N+]([O-])/C(=C/C=C/c1ccccc1)c1ccccc1`: the growth is -2.71% (active).
Then `COc1cc(/C=C/c2cn[nH]c2-c2ccc(C)cc2)cc(OC)c1OC`, with 4.76% (active).
With `COc1ccc(-c2cc(-c3nnc(SCC(=O)Nc4ccc(C(C)=O)cc4)n3-c3ccccc3)c3ccccc3n2)cc1OC`, the growth was 100% (inactive).
Then `O=C1C(=O)c2cc([N+](=O)[O-])ccc2-c2ccccc21`, with -30% (active); and `COc1ccc(C(=S)N2CCN(c3ccc(Cl)cc3)CC2)cc1`, with 89.7% (inactive).
Consider `COc1cccc2nc3n(c12)C(c1c(F)cccc1F)SC3` (centres undefined), for which the growth is 70.3% (inactive).
As for `CS(=O)(=O)c1ccc(/C=C\C(=O)O)cc1`, the growth was 122% (inactive).
With `Cc1ccc(C(=O)O)c(N)c1C` the figure was 95.1% (inactive); with `C=CCOC(=O)C1=C(C)NC2=C(C(=O)CCC2)C1c1ccc(F)cc1` (centres undefined), 87.8% (inactive).
